Bioassay records from PubChem.
Most compounds without a hit are left out; they make up all but 12% or so of the library.
HP1b chromo inh: HTS for Inhibitors of HP1-beta Chromodomain Interactions with Methylated Histone Tails | Chromobox protein homolog 1 (Homo sapiens), P83916 | AlphaScreen HP1-beta / biotin-H3K9me3 peptide binding | Potency, µM (highest dose often 114 µM), without a hit: at the top dose activity change, negative = inhibition, usual class: inhibitors | hit rate 0.56% among 390,000; also: nearly all actives have a fitted effect of over 70% in size
Target sequence (P83916 whole entry, looked up): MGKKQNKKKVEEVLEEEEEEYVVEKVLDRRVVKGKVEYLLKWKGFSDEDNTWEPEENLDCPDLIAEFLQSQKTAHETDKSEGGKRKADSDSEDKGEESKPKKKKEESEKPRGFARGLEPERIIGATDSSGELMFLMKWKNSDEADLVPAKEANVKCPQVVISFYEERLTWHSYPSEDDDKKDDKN
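HP1-beta protein (50 nM final) preincubated 30 min at room temperature with biotinylated H3(1-18)K9me3 peptide (50 nM) in PBS pH 7.4, 0.01% Tween-20, then compound added for 30 min. AlphaScreen streptavidin donor/nickel chelate acceptor beads (10 ug/mL final), 30 min dark, luminescence read.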
JMJD2A Tudor: qHTS Assay for Inhibitors of JMJD2A-Tudor Domain | hit rate 4.4% among 390,000 | Potency, µM (titrated, usually from 114 µM), without a hit: at the top dose activity change, negative = inhibition, most hits filed as inhibitors | AlphaScreen JMJD2A-Tudor / H3K4me3 peptide binding; also: % is scaled to controls: 0 for no effect and ±100 for the full control effect; nearly all actives have a fitted effect of over 50% in size
G9a inh: qHTS Assay for Inhibitors of Histone Lysine Methyltransferase G9a; Histone-lysine N-methyltransferase EHMT2 (Homo sapiens), Q96KQ7; G9a H3K9 monomethylation, AlphaScreen, 2 h; Potency, µM (doses to about 102 µM), for the others: top-dose activity, negative = inhibition, hits mostly inhibitors; hit rate 8.8% among 350,000; AID 504332, 2011; also: % is scaled to controls: 0 for no effect and ±100 for the full control effect; nearly all actives have a fitted effect of over 75% in size
Target sequence (Q96KQ7 913-1193 limits assumed): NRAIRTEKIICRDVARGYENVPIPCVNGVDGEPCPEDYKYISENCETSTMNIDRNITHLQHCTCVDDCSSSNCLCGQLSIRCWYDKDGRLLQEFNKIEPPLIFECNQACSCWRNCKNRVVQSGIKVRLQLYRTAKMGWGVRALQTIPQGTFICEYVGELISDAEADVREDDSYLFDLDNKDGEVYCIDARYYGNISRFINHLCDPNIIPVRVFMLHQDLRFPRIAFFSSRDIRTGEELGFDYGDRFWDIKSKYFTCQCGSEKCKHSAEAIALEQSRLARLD
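Readings reflect AlphaScreen signal from monomethyl-H3K9 antibody detection. HMT at 20 nM; substrate b-H3K9 500 nM; cofactor SAM 20 uM; 2 h RT reaction; compounds tested as titrations in qHTS with 15 min preincubation.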
Sfp inh: qHTS Assay for Inhibitors of Bacillus subtilis Sfp phosphopantetheinyl transferase (PPTase). hit rate 3.5% among 310,000. Potency, µM, for the others: largest response in the series, negative = inhibition, hits mostly inhibitors. AID 1490, 2009. Biochemical Sfp PPTase activity, qHTS;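 also: the enzyme is Sfp with the accession as filed and its product quenches rhodamine fluorescence; 0% = enzyme reaction without inhibitor and -100% = no enzyme wells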
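Fluorescence-quenching assay: 15 nM Sfp-PPTase preincubated 15 min at room temperature with compound, then 5 uM rhodamine-CoA and 12.5 uM BHQ-2-labelled YbbR peptide added. Fluorescence (ex 525/em 598 nm) read at start and after 30 min; difference gives rate.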
BAZ2B block: qHTS Assay for Inhibitors of BAZ2B. hit rate 4.4% among 360,000. AlphaScreen BAZ2B-H3K14Ac peptide displacement. Potency, µM (series often up to 114 µM), without a hit: at the top dose activity change, negative = inhibition, usual class: inhibitors. AID 504333, 2011. Bromodomain adjacent to zinc finger domain protein 2B (Homo sapiens), Q9UIF8; also: % is scaled to controls: 0 for no effect and ±100 for the full control effect; nearly all actives have a fitted effect of over 60% in size
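AlphaScreen luminescence quantifies BAZ2B engagement of H3K14Ac peptide; the protein and biotinylated peptide are both at 50 nM final, buffer PBS pH 7.4 with 0.01% Tween-20, all steps at room temperature.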
* hit, by the source's call; u = inconclusive; x = not tested or not shown; [ ] = dose if it differs, or a comment. Calls follow the shape of the dose curve; as a rule, active = well fitted curve in the direction sought with a large enough effect; inconclusive = small, poorly fitted or top-dose-only effect, or another doubt; inactive = no such curve, though single readings can be large; an effect the other way counts as inactive or inconclusive. Potency is read from the fitted curve at half-maximal effect.

SMILES	HP1b chromo inh	JMJD2A Tudor	G9a inh	Sfp inh	BAZ2B block
Cc1nn(C)c(C)c1S(=O)(=O)N1CCCC(C(=O)N2CCN(c3ccccc3)CC2)C1 (centres undefined)	33%	-17%	-11%	12%	-2%
CCCCCOc1ccc(NC(=O)CSc2cccc3cccnc23)cc1	16%	-16%	u	-20%	11%
CCSc1oc(-c2ccco2)nc1S(=O)(=O)c1ccc(C)cc1	29%	-13%	25µM*	-11%	-31%
O=C(OCC(=O)N1CCN(c2ccccc2)CC1)c1cccs1	5%	-18%	u	x	-5%
C=CCNCCOCCOc1ccc(C)cc1Br	u	5µM*	3.2µM*	-18%	56µM*
COc1ccc(N2CCN(C3CCCN(Cc4ccc(F)c(F)c4)C3)CC2)cc1 (centres undefined)	-20%	u	45µM*	9%	u
COc1cccc(C(NC(C)=O)c2ccc3cccnc3c2O)c1 (centres undefined)	-1%	56µM*	u	12%	18µM*
Cc1ccc(C(=O)CSc2nccn2-c2ccccc2)cc1	u	u	32µM*	u	56µM*
COc1ccc(N2CCN(CCNC(=O)CCS(=O)(=O)c3cccc4nsnc34)CC2)cc1	x	x	45µM*	-9%	u
COC(=O)C[C@H]1c2cc(F)ccc2S(=O)(=O)N1C(C)C	31%	-21%	x	x	x
CCOC(=O)C1CCN(C(=O)CS(=O)Cc2nc(-c3ccc(C)cc3)oc2C)CC1 (centres undefined)	18%	-14%	28µM*	u	3%
OC(COc1cccc2ccccc12)CN1CCN(c2ccc(Cl)cc2)CC1 (centres undefined)	14%	u	45µM*	9%	u
CCc1c(C(=O)NCc2ccc3c(c2)OCO3)[nH]c(C)c1C(C)=O	3%	-9%	-5%[0.501 µM]	-4%	u
COc1cc2c(cc1OC)CN(C(=O)c1ccc(N3CCCC3)c([N+](=O)[O-])c1)CC2	u	50µM*	16%[2.33 µM]	x	45µM*
C=CCOc1ccc(C(=O)/C=C2/C(=O)Nc3ccccc32)cc1	36%	-17%	u	13%	-39%
CNC(=O)c1ccc(NC(=O)CC23CC4CC(CC(C4)C2)C3)cc1	18%	-7%	0%	6%	-13%
COC(=O)c1c(NC(C)=O)sc(C(=O)Nc2ccccc2C)c1C	44%	9%	25%	7%	-11%
CC(C)CNS(=O)(=O)c1cc2c3c(c1)CC(=O)N3CCC2	17%	-8%	2%	4%	-4%
COc1cccc(CN2CCN(C(=O)c3cc(-c4ccncc4)nc4ccc(C)cc34)CC2)c1	2%	-35%	x	x	x
O=[N+]([O-])c1cccc(C=NNc2ccc3ccccc3n2)c1O	19%	22µM*	x	x	x
COc1ccc(-c2cc(C(=O)NCc3ccco3)c3ccccc3n2)cc1	26%	-5%	x	u	-5%
O=C(NNS(=O)(=O)c1ccccc1[N+](=O)[O-])c1cccc([N+](=O)[O-])c1	41%	10µM*	-21%	-6%	-6%
O=C(Nc1ccc(O)cc1C(=O)O)c1ccc2c(c1)C(=O)N(Cc1ccco1)C2=O	-9%	u	u	0%	50µM*
CCC(CO)Oc1cc(NCc2ccc(O)cc2)c2ncn(C(C)C)c2c1 (centres undefined)	10%	u	x	x	x
COc1ccc2cc(C(=O)NCCO)sc(=O)c2c1OC	34%	-9%	12%[59 µM]	17%	3%
SMILES	HP1b chromo inh	JMJD2A Tudor	G9a inh	Sfp inh	BAZ2B block
CCN1C(=O)C(=Cc2cccc(OC)c2Oc2ccc([N+](=O)[O-])cc2[N+](=O)[O-])SC1=S	u	u	45µM*	u	25µM*
COc1cccc(-c2nnc(NC(=O)C(C)C)o2)c1	40%	u	8.9µM*	13%	79µM*
C/C=C(/C)C(=O)Nc1cccc(C2=NOC3(C2)C[C@@H](C(N)=O)N(C(=O)c2ccc(OC)cc2)C3)c1 (some centres undefined)	21%	-9%	0%[59 µM]	5%	-21%
COc1ccc(CNCc2cc(OC)ccc2OC)cc1	-20%	28µM*	13µM*	-9%	56µM*
C=CCOc1ccccc1C(=O)/C=C1/C(=O)Nc2ccccc21	-13%	u	u	79µM*	-34%
Cc1cccc(NC(=O)c2cccc3c2C(=O)c2ccccc2-3)c1	10%	-19%	-11%[0.0925 µM]	-2%	-2%
CCCOc1ccc(N2C(=O)C3C(C(C)C)NC4(C(=O)c5ccccc5C4=O)C3C2=O)cc1 (centres undefined)	16%	-18%	u	-2%	-5%
CC[C@H](C)[C@H](NC(=O)[C@@H]1CCCN1C(=O)[C@H](Cc1cnc[nH]1)NC(=O)[C@H](CCCCNC(=O)[C@H](CCCN=C(N)N)NC(=O)OCc1ccccc1)NC(=O)[C@H](Cc1ccc(O)cc1)NC(=O)c1cccnc1)C(=O)O	x	x	x	-6%	x
O=C(O)/C(=C/c1ccco1)NC(=O)c1ccc(Br)o1	13%	-26%	45µM*	-14%	-5%
COc1ccc(/C=C/C(=O)c2ccccc2)cc1COc1ccc(F)cc1	51%	-5%	41%	u	-3%[57.1 µM]
COc1ccccc1CNc1nc(C)c(C(C)=O)s1	-19%	-23%	11µM*	u	u
COC(=O)/C(=N\Nc1ccccc1)Sc1nnc(-c2ccc(OC)cc2)n1C	24%	u	5µM*	-14%	-5%
COc1ccc(CCNC(=O)C(C(=O)c2ccccc2)n2ccccc2=O)cc1OC (centres undefined)	28%	-11%	u	-11%	-9%
O=C(Nc1ccc(Br)cc1Cl)c1cnccn1	11%	50µM*	-10%[59 µM]	16%	-7%
Cc1ccc(N=Nc2c(N)n[nH]c2N)cc1	-2%	u	35µM*	10%	u
COc1cccc(NC(=O)CSc2cc(C)c3ccccc3n2)c1	38%	9%	1%[59 µM]	x	11%
CCOC(=O)CN(C(=O)CCC(=O)Nc1cc(C)on1)C(C(=O)NC1CCCC1)c1cccnc1 (centres undefined)	65%	-5%	13%	32%	-4%[57.1 µM]
COc1ccc(C(=O)C[n+]2cc(Br)cc3ccccc32)cc1[N+](=O)[O-]	31%	79µM*	35µM*	4%	-27%
